# Measured values: PubChem BioAssay (NCI)
# The panel holds about 83,000 compounds, 20% with a hit somewhere; the sample as a whole holds those more often.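 Cells were grown in 96-well plates and exposed to the test compound at a single concentration for 48 hours; results are reported as percent growth, with values below 10 considered active.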 Calls of active or inactive are those of the source.
# Test system: HOP-92 NSCLC
# Test: NCI-60 one-dose screen, 48 h (100 = growth as untreated, 0 = no growth, -100 = all killed)
# Conditions: 10 µM unless noted
row,SMILES,growth
1,c1cc2[nH]ncc2cc1-c1nc2ccc3[nH]ncc3c2c2c1CCCC2,16.9% (inactive)
2,C#CCOc1cccc(Nc2ncnc3c(NC(=O)C=C)cccc23)c1,9.26% (active)
3,N#Cc1cnc(NCCc2ccncc2)nc1-n1cnc2ccccc21,95.7% (inactive)
4,CCOC(=O)c1c(NC(=O)c2ccc(C(C)C)cc2)sc2c(CN(C)C)c(O)ccc12,69.5% (inactive)
5,COc1ccc(N2CCC(=O)NC2=S)cc1,125% (inactive)
6,Oc1c(Cl)cc(Cl)c2ccc(Cn3cc(-c4cc(F)cc(F)c4)nn3)nc12,29% (inactive)
7,CO/N=C(/C)c1ccc(NC(=O)CSc2nnc(-c3ccncc3)n2-c2ccccc2)cc1,3.16% (active)
8,O=C1c2cccnc2C(=O)c2c1c(C(=O)NCCn1ccnc1)c1ccccn21,56.3% (inactive)
9,O=C1NC(=O)c2c1c1c3ccccc3ccc1c1[nH]c3ccc(Br)cc3c21,7.3% (active)
10,Cc1ccc(-c2nc3nc(-c4ccccc4)nc(N4CCNCC4)c3o2)cc1,-73.5% (active)
11,CC(C)(C)n1cc(-c2ccnc(NCCNS(=O)(=O)c3cccc(F)c3)c2)c(-c2ccccc2)n1,3.59% (active)
12,Cc1c(-n2nnc(-c3nc4ccccc4s3)c2N)c(=O)n(-c2ccccc2)n1C,104% (inactive)

# Test system: NCI-H522 lung
# Test: as above
# Conditions: 10 µM unless noted
row,SMILES,growth
1,Cc1ccc(Cl)cc1Nc1nc(C(F)(F)F)ccc1C(=O)N/N=C/c1cccnc1,-5.81% (active)
2,Fc1ccc(-c2nn(-c3ccccc3)cc2-c2nc3ccccc3o2)cc1,82.3% (inactive)
3,CCOC(=O)C(=Cc1cccc(Br)c1)C(=O)OCC,23.9% (inactive)
4,COc1cccc(NC(=O)Cn2cc(CN3CCN(c4ccnc5cc(Cl)ccc45)CC3)nn2)c1,80.6% (inactive)
5,CCOC(=O)c1cc2c(=O)oc3ccccc3c2oc1=O,92.1% (inactive)
6,O=C(Nc1cc(Cl)ccc1O)c1ccc(Nc2ccnc(C(F)(F)F)c2)cc1,23.7% (inactive)
7,C=C(C)[C@@H]1CC[C@]2(C(=O)O)CC[C@]3(C)[C@H](CC[C@@H]4[C@@]5(C)C[C@@H](Cc6cn(CCO[C@@H]7O[C@H](COC(C)=O)[C@H](OC(C)=O)[C@H](OC(C)=O)[C@H]7OC(C)=O)nn6)[C@H](O)C(C)(C)[C@@H]5CC[C@]43C)[C@@H]12,64.1% (inactive)
8,CC(C)CCC[C@@H](C)[C@H]1CC[C@H]2[C@@H]3CC=C4C[C@@H](C(C(=O)O)C(=O)O)CC[C@]4(C)[C@H]3CC[C@]12C,-28.7% (active)
9,O=S(=O)(Nc1ccc(Cl)cc1)c1ccc(-c2cnc(C3CC3)o2)cc1,11.4% (inactive)
10,C#CCOc1ccc2ncnc(Nc3ccc(NC(=O)CCl)cc3)c2c1,-77.9% (active)
11,CCOC(=O)C1=C(NC)OCC1=O,96.7% (inactive)
12,COC(=O)c1c2c(c(C)[n+]([O-])c1C)C(=O)C=C(NCc1ccc(Br)cc1)C2=O,-44.8% (active)
13,CCN(CC)CCOc1ccc(-c2c(-c3ccccc3)c(=O)oc3ccccc23)cc1,71.6% (inactive)
14,Nc1nc(=S)c2ncn(C3OC(COP(=O)(O)O)C(O)C3O)c2[nH]1 (stereo not given),-3.01% (active)
15,COc1ccc(/C=N/NC(=O)CCN2c3ccccc3Sc3ccccc32)cc1,62.1% (inactive)
16,c1cnc2[nH]cc(-c3csc(-c4cn(CCCN5CCOCC5)c5ccccc45)n3)c2c1,56.9% (inactive)
17,S=C1CCSC(=S)N1CCCN1C(=S)CCSC1=S,5.23% (active)
18,COc1ccc(C(=O)Nc2ncc(Cc3ccc(F)cc3)s2)cc1,-5.3% (active)
19,C=C1C(=O)O[C@H]2[C@H]1CC/C(COC(=O)NCc1cc[nH]c1)=C\CC[C@@]1(C)O[C@@H]21,-8.14% (active)
20,CN(C)CCCC1(c2ccc(F)cc2)OCc2cc(-c3cccc4[nH]ccc34)ccc21 (stereo not given),28% (inactive)
21,COC(C(=O)[C@@H](O)[C@@H](C)O)[C@@H]1Cc2cc3cc(O[C@H]4C[C@@H](O[C@H]5C[C@@H](O)[C@H](O)C(C)O5)[C@H](O)C(C)O4)c(C)c(O)c3c(O)c2C(=O)[C@H]1O[C@H]1C[C@@H](O[C@H]2C[C@@H](O[C@H]3C[C@@H](O)[C@H](OC)C(C)O3)[C@@H](O)C(C)O2)[C@H](O)C(C)O1 (stereo not given in full),-26.8% (active)
22,CCNc1cc(-c2cccc(OC(F)(F)F)c2)nc2ccc(N3CCCC3)cc12,-16.8% (active)
23,CCNc1nc(-c2ccc(Cl)c(OC)c2)c(-c2ccnc(NCCCNS(=O)(=O)c3ccc(Cl)cc3)n2)s1,28.9% (inactive)
